SMILES strings stand for the structures. Records with an inconclusive call do not appear. The source made the active and inactive calls. Unless noted, calls come from the whole dose curve; as a rule, active = well fitted curve in the direction sought with a large enough effect; inconclusive = small, poorly fitted or top-dose-only effect, or another doubt; inactive = no such curve, though single readings can be large; an effect the other way counts as inactive or inconclusive.

Among the data in PubChem BioAssay (NCATS) are Potency and outcome values, retold here.

A short description of test [1]: HTS Assay for Allosteric Antagonists of the Human D2 Dopamine Receptor: Hit Validation in HTRF (AID 624455). Note: potency is the fitted concentration of half-maximal effect.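 Note: stable D1 dopamine receptor cell line scored for blocking the D1 response.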 In outline: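 Hits were examined in an HTRF assay using cells stably expressing the D1 dopamine receptor, scoring inhibition of the D1-mediated response. The preceding primary screen tracked calcium flux after an EC80 dopamine addition in force-coupled, inducible Hek293 Trex D2 cells.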
(In TR-FRET formats the signal depends on donor and acceptor labels being close together.)

Test [2] concerns the target Glutaminase kidney isoform, mitochondrial (Homo sapiens) (UniProt O94925). In words: qHTS for Inhibitors of Glutaminase (GLS): LOPAC Validation (AID 624146). Note: nearly all actives have a fitted effect of over 60% in size. Note: potency is the fitted concentration of half-maximal effect. A digest of the protocol:
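Compounds were pin-transferred onto hKGA, after which L-glutamine (1 mM solution) and a detection mix of glutamate oxidase, HRP and Amplex Red were added. Initial and 30 min RT fluorescence reads were collected.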
For orientation: In qHTS, concentration-response curves come from the screen itself.

Test [3] in a line: qHTS of Trypanosoma Brucei Inhibitors: LOPAC Validation (AID 624147). In outline:
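ADP (130 uM final) triggers the TbPYK reaction after compound addition; incubation is 45 min at room temperature. Kinase-Glo Plus is then added and luminescence imaged. Normalized data are fitted to concentration-effect curves.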

Test [4] deals with Glucagon-like peptide 1 receptor (Homo sapiens) (UniProt P43220). In words: qHTS of GLP-1 Receptor Agonists: LOPAC Validation (AID 624148).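 Note: higher luminescence signal means agonism.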 A digest of the protocol:
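HEK293 cells stably co-expressing a cAMP-responsive luciferase reporter and a hypersensitive GLP-1R were plated 12 h at 37 °C and exposed to compounds for 4-6 hr at 37 °C, 5% CO2. Luminescence was read 12 min after adding detection reagent.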

Test [5] in a line: qHTS of Nrf2 Activators: LOPAC Validation (AID 624149). In outline: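 AREc32 cells carrying an ARE-driven firefly luciferase were grown overnight in OPTI-MEM with 5% FBS, then exposed to compounds for 24 hr at 37 deg C. Luciferase signal was read after 30 min with Steady-Glo at RT.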
The nature of test [6]: S16 Schwann cell PMP22 intronic element beta-lactamase assay (AID 624044; calls by dose curve; note: nearly all actives have a fitted effect of over 15% in size). A digest of the protocol:
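Rat S16 Schwann cells with beta-Lac driven by a PMP22 intronic element, compound-treated 24 h at 37 °C. LiveBLAzer FRET B/G read: 460 nm normalized to potassium clavulanate vs DMSO; 535 nm FRET as viability; concentration-effect curves classified.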

Glutaminase kidney isoform, mitochondrial (Homo sapiens), sequence (O94925 whole entry, looked up, canonical isoform): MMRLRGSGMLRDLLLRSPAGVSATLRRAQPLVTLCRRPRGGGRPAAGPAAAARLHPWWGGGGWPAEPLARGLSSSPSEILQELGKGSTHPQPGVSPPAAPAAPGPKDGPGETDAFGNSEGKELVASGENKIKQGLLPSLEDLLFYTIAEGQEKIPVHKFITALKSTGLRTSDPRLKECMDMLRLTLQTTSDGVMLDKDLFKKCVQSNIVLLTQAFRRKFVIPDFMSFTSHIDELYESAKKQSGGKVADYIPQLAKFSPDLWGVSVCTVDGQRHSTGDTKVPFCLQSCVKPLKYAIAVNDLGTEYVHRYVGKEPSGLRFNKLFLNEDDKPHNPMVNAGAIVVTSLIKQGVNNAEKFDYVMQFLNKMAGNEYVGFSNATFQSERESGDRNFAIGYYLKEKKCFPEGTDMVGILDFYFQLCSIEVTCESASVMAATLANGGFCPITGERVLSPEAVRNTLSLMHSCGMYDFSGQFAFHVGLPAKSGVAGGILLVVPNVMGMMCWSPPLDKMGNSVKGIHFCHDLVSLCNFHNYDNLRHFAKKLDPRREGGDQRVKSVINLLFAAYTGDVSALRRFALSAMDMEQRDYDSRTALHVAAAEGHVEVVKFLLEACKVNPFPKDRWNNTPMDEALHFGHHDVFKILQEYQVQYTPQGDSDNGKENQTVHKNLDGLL
Glucagon-like peptide 1 receptor (Homo sapiens), sequence (P43220 whole entry, looked up): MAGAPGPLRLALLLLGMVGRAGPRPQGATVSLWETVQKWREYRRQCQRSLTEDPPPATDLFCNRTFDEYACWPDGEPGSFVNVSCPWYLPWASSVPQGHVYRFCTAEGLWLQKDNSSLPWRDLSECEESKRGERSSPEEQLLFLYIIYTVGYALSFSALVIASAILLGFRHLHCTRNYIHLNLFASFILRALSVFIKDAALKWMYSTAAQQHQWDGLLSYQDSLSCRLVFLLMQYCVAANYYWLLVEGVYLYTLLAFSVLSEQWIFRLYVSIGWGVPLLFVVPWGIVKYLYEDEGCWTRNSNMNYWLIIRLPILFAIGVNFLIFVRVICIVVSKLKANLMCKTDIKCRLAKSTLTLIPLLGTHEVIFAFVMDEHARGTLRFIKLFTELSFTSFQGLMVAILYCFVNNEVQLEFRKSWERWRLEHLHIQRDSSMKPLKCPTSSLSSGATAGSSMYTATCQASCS

In the case of `CCC1C(=O)OCC1Cc1cncn1C` (stereo not drawn), in test [1], the Potency entry is “inactive”.

Regarding `N=c1ccn2c(n1)O[C@H]1[C@H](O)[C@@H](CO)O[C@H]12`, the Potency result in test [1] was “inactive”.

For `COc1cccc(OC)c1OCCNCC1COc2ccccc2O1` (stereo not drawn), the Potency result in test [2] and in test [3] was “inactive” each time. Moreover, the outcome in test [4] and in test [5] was inactive. The Potency in test [1] is 92 nM (active).

`CC(N)C(=O)OC(C)(C)Cc1ccc(Cl)cc1` (stereo not drawn): the Potency entry in test [6], in test [2], in test [3] and in test [1] was “inactive” each time. Besides, the result in test [4] was inactive.

Take `NC[C@@H]1O[C@H](C23CC4CC(CC(C4)C2)C3)Cc2c1ccc(O)c2O`: the Potency result in test [2] and in test [3] was “inactive” each time. Further, the result in test [4] and in test [5] was inactive.

With `N.N.N.N.N.N.N.N.N.N.N.N.N.N.O.O.[Ru+4].[Ru+5].[Ru+5]`, the Potency result in test [2] is “inactive”.

On to `CN(C)C(N)=NCCC[C@H](N)C(=O)O`, for which the Potency entry in test [2], in test [3] and in test [1] was “inactive” in each case. In addition, the compound was called inactive in test [4] and in test [5].

Regarding `CCN(CC)c1ncnc2c1ncn2[C@@H]1O[C@H](COP(=O)(O)OP(=O)(O)C(Br)(Br)P(=O)(O)O)[C@@H](O)[C@H]1O`, the Potency entry in test [2], in test [3] and in test [1] was “inactive” in each case. The compound was called inactive in test [4] and in test [5].

In the case of `C[N+](C)(CCCCCC[N+](C)(C)CCCN1C(=O)c2cccc3cccc(c23)C1=O)CCCN1C(=O)c2cccc3cccc(c23)C1=O`, the Potency result in test [2], in test [3] and in test [1] was “inactive” each time. Also, the outcome in test [4] and in test [5] was inactive.

For `Brc1c(Br)c(Br)c2n[nH]nc2c1Br`, the Potency entry in test [2], in test [3] and in test [1] was “inactive” throughout. Besides, the compound was called inactive in test [4] and in test [5].

For `C[C@@H](CN1CCC(Cc2ccccc2)CC1)[C@@H](O)c1ccc(O)cc1`, the Potency entry in test [2], in test [3] and in test [1] was “inactive” throughout. Further, the compound was called inactive in test [4] and in test [5].

On to `NO`, for which the Potency result in test [2], in test [3] and in test [1] was “inactive” throughout. Further, the compound was classed as inactive in test [4] and in test [5].

As for `CN1[C@@H](CC(=O)c2ccccc2)CCC[C@H]1C[C@H](O)c1ccccc1`, the Potency result in test [6], in test [2], in test [3] and in test [1] was “inactive” each time. The compound was classed as inactive in test [4] and in test [5].

`CN1C2CCC1CC(OC(=O)C(O)c1ccccc1)C2` (stereo not drawn): the Potency result in test [2] and in test [3] was “inactive” each time. The call in test [4] and in test [5] was inactive.

Take `CCCC1(C)C(C#N)(C#N)C1(C#N)C#N`: the Potency result in test [2], in test [3] and in test [1] was “inactive” throughout. In addition, the outcome in test [4] and in test [5] was inactive.

With `CN(C)c1nc2c(Br)c(Br)c(Br)c(Br)c2[nH]1`, the Potency result in test [2], in test [3] and in test [1] was “inactive” each time. Besides, the result in test [4] and in test [5] was inactive.

As for `COc1ccc2c(c1)CCC1C2CC[C@@]2(C)C1CC[C@@H]2NCCCCCCN1C(=O)CCC1=O` (stereo partly drawn), the Potency entry in test [2], in test [3] and in test [1] was “inactive” each time. The compound was called inactive in test [4] and in test [5].

With `C=CC(N)CCC(=O)O` (stereo not drawn), the Potency result in test [6], in test [2], in test [3] and in test [1] was “inactive” each time.

Regarding `NC(N)=NC(=O)c1nc(Cl)c(N2CCCCCC2)nc1N`, the Potency result in test [2], in test [3] and in test [1] was “inactive” in each case. The outcome in test [4] and in test [5] was inactive.

In the case of `Cc1cc2c(cc1Cl)N(C(=O)Nc1ccc(Oc3cccnc3C)nc1)CC2`, the Potency entry in test [2], in test [3] and in test [1] was “inactive” throughout. The compound was classed as inactive in test [4] and in test [5].

For `N=C(N)SCCc1ccc(CCSC(=N)N)cc1`, the Potency result in test [2], in test [3] and in test [1] was “inactive” throughout. Besides, the outcome in test [4] and in test [5] was inactive.

As for `O=C(O)c1cc([N+](=O)[O-])ccc1NCCCc1ccccc1`, the Potency result in test [2], in test [3] and in test [1] was “inactive” each time. In addition, the compound was called inactive in test [4] and in test [5].

In the case of `Cc1ccc(C(=O)O[C@H](C(=O)O)[C@@H](OC(=O)c2ccc(C)cc2)C(=O)O)cc1` (tested in a mixture with another compound), the Potency result in test [2], in test [3] and in test [1] was “inactive” in each case. The compound was called inactive in test [4] and in test [5].

Consider `O=Nc1ccc2oc(=O)ccc2c1`, for which the Potency in test [2] is 10000 nM (active). The Potency result in test [3] and in test [1] was “inactive” in each case. Besides, the compound was called inactive in test [4] and in test [5].

Consider `CC(=O)SCC[N+](C)(C)C`, for which the Potency result in test [2], in test [3] and in test [1] was “inactive” each time. For the same compound, the compound was classed as inactive in test [4] and in test [5].

Consider `Nc1nc(Cl)nc2c1ncn2[C@@H]1O[C@H](COP(=O)(O)OP(=O)(O)OP(=O)(O)O)[C@@H](O)[C@H]1O`, for which the Potency entry in test [2] and in test [3] was “inactive” throughout. Besides, the result in test [4] and in test [5] was inactive.

As to `Fc1ccc(C(OCCCc2cnc[nH]2)c2ccc(F)cc2)cc1`, the Potency result in test [2], in test [3] and in test [1] was “inactive” each time. The compound was called inactive in test [4] and in test [5].

For the compound `C=CC(=O)c1ccc(CCCCCC)cc1`, the Potency result in test [2] and in test [3] was “inactive” in each case.

In the case of `C[C@@H](NC(=O)/C(C#N)=C/c1ccc(O)c(O)c1)c1ccccc1`, the Potency in test [2] is 1000 nM (active). The Potency result in test [3] and in test [1] was “inactive” in each case. The compound was called inactive in test [4] and in test [5].

Consider `O=C(O)/C=C/C(O)c1ccc(Cl)cc1` (stereo not drawn), for which the Potency entry in test [6], in test [2], in test [3] and in test [1] was “inactive” throughout. Moreover, in test [4], the call was inactive.

Turning to `NS(=O)(=O)C#Cc1ccccc1`, the Potency entry in test [2], in test [3] and in test [1] was “inactive” in each case. Also, the result in test [4] and in test [5] was inactive.

For `CC(=O)N[C@H](C(=O)O)C(C)(C)SN=O`, the Potency entry in test [2], in test [3] and in test [1] was “inactive” each time. The call in test [4] and in test [5] was inactive.

On to `CCCn1c(=O)c2[nH]c(-c3ccc(OCC(=O)NCCN)cc3)nc2n(CCC)c1=O`, for which the Potency entry in test [2], in test [3] and in test [1] was “inactive” throughout. The outcome in test [4] and in test [5] was inactive.

As to `Cc1ccccc1CNc1ncnc2c1ncn2C1OC(CO)C(O)C1O` (stereo not drawn), the Potency result in test [6], in test [2], in test [3] and in test [1] was “inactive” each time. For the same compound, the result in test [4] and in test [5] was inactive.

For `O=[N+]([O-])c1ccc(CSc2ncnc3c2ncn3[C@@H]2O[C@H](CO)[C@@H](O)[C@H]2O)cc1`, the Potency entry in test [2], in test [3] and in test [1] was “inactive” throughout. In addition, the result in test [4] and in test [5] was inactive.

With `CCCCN1CCC(n2c(=O)[nH]c3ccccc32)CC1`, the Potency entry in test [2], in test [3] and in test [1] was “inactive” in each case. For the same compound, the compound was classed as inactive in test [4] and in test [5].
